Assay outcomes from PubChem.
This is a sample that favours compounds with a hit; in the whole collection about 19% have one here.
TDP1 cell CPT: DT40-hTDP1 cell growth loss with CPT | AID 686979 | chicken DT40 Tdp1-/-;hTDP1 cells + 20 nM CPT, ATP luminescence, 48 h | Potency, µM (highest dose often 46.2 µM), without a hit: at the top dose activity change, negative = growth inhibition, actives largely listed as inhibitors | 420,000 compounds, 12% hits; also: potency is read from the fitted curve at half-maximal effect; % is scaled to controls: 0 for no effect and ±100 for the full control effect; nearly all actives have a fitted effect of over 55% in size
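Chicken DT40 Tdp1-/- cells stably complemented with human TDP1 were seeded at 400 cells/well in medium containing 20 nM camptothecin, exposed to pin-transferred compounds, and grown at 37 °C for at least 48 hr. Viability was read as ATP luminescence.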
HepG2 tox: HepG2 cytotoxicity, counter-screen for TGF-b inhibitors | HepG2 CAGA-GFP viability, ATP luminescence, 18 h | Potency, µM (doses to about 46.1 µM), for the others: top-dose activity change, negative = cytotoxicity, hits mostly cytotoxic | 410,000 compounds, 0.76% hits; also: potency is read from the fitted curve at half-maximal effect
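CellTiter-Glo luminescence gave cytotoxicity after 18 hours at 37 degrees C. The cells were HepG2 CAGA-GFP in 1% FBS DMEM, stimulated with 500 pg/mL TGF-beta after compound addition. %Activity was normalised to no-cell wells (complete cell-killing) and DMSO (no toxicity), and curves were fitted and classified.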
IL-1B inflam inh: blocks inflammasome-driven IL-1 beta release; 360,000 compounds, 4.7% hits; activity change, % at 57.5 µM; THP-1 LPS/ATP IL-1B secretion, AlphaLISA, 16 h; stronger effect = lower value; AID 743279; in the data active = activity change below about -50%; inconclusive = mostly about -30% to -49%; also: % is scaled to controls: 0 for no effect and ±100 for the full control effect
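Secreted IL-1B measured by AlphaLISA bead assay after 16 h compound exposure of THP-1 cells; compounds (final up to 57.5 uM) added 1 h before LPS (250 ng/mL) and ATP (1.25 mM) stimulation; lower signal means less secretion.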
TDP1 cell noCPT: qHTS for Inhibitors of human tyrosyl-DNA phosphodiesterase 1 (TDP1): qHTS in cells in absence of CPT; Potency, µM (titrated, usually from 46.2 µM), without a hit: at the highest dose activity change, negative = growth inhibition, actives largely listed as inhibitors; 420,000 compounds, 15% hits; DT40 Tdp1-/- hTDP1 cells, no CPT, ATP luminescence, 48 h; also: potency is read from the fitted curve at half-maximal effect; % is scaled to controls: 0 for no effect and ±100 for the full control effect; nearly all actives have a fitted effect of over 55% in size
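Chicken DT40 Tdp1-/- cells stably complemented with human TDP1 were seeded at 400 cells/well with DMSO in place of 20 nM camptothecin. After compound pinning, cells grew at least 48 hr at 37 °C; viability read by CellTiter-Glo luminescence.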
TGFb SMAD3 inh: TGF-b pathway inhibition. 410,000 compounds, 1.2% hits. AID 588855. Potency, µM (titrated, usually from 46.1 µM), for the others: at the highest dose activity, negative = inhibition, actives largely listed as inhibitors. HepG2 CAGA-GFP TGF-b/SMAD3 reporter, GFP fluorescence, 18 h; TGF-beta stimulated, 500 pg/mL final; also: potency is read from the fitted curve at half-maximal effect; % is scaled to controls: 0 for no effect and ±100 for the full control effect; nearly all actives have a fitted effect of over 65% in size
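HEPG2 CAGA-GFP, 1000 cells/well; 2 h settle, 37 C; cpd via pin tool; TGF-b 500 pg/mL final; 18 h, 37 C; GFP imaging ex488/em500-530; %Activity normalised to -TGF-b and +DMSO controls; CRC fit, curve class.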
TDP1 inh: TDP1 (human) enzyme inhibition | Q9NUW8 | recombinant TDP1, AlphaScreen DNA substrate cleavage | Potency, µM (top dose mostly 130 µM), for the others: top-dose activity change, negative = inhibition, most hits filed as inhibitors | 350,000 compounds, 0.28% hits | AID 485290; also: potency is read from the fitted curve at half-maximal effect; % is scaled to controls: 0 for no effect and ±100 for the full control effect; nearly all actives have a fitted effect of over 40% in size
Target sequence (Q9NUW8 whole entry, looked up): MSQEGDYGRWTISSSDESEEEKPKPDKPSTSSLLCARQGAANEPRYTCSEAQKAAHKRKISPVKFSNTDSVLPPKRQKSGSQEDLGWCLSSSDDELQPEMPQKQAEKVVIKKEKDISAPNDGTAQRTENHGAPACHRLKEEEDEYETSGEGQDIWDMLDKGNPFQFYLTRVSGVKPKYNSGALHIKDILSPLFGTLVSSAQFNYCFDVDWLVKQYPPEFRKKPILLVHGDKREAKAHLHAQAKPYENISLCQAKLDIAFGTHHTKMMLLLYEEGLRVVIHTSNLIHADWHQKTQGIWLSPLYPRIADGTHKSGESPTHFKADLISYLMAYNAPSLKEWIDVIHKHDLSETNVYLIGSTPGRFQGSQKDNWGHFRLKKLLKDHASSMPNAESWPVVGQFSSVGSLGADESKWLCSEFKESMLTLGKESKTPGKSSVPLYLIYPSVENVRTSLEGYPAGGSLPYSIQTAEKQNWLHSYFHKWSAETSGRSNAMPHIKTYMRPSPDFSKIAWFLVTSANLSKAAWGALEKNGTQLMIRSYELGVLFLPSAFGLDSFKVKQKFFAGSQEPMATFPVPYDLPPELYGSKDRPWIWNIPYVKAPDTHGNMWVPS
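Signal: AlphaScreen proximity between streptavidin donor and anti-FITC acceptor beads on intact substrate. Reaction: Tdp1 1 nM, substrate 15 nM final, 5 min RT after 15 min compound preincubation.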
Numbers without * were called inactive; ? = inconclusive; / = no result shown; [ ] = dose if it differs, or a comment. Unless noted, calls follow the shape of the dose curve; as a rule, active = well fitted curve in the direction sought with a large enough effect; inconclusive = small, poorly fitted or top-dose-only effect, or another doubt; inactive = no such curve, though single readings can be large; an effect the other way counts as inactive or inconclusive.

SMILES	TDP1 cell CPT	HepG2 tox	IL-1B inflam inh	TDP1 cell noCPT	TGFb SMAD3 inh	TDP1 inh
CCN1CCN(c2ccc(NC(=O)c3cccc(OCc4ccccc4)c3)cc2)CC1	?	-48%	-80*	?	?	/
COc1cccc(NC(=O)C2CCC(CNS(=O)(=O)c3ccc4c(c3)CC(C)N4C(C)=O)CC2)c1 (centres undefined)	23µM*	-28%	24	18µM*	-25%	1%
Cc1ccc(S(=O)(=O)N(C)CC(=O)NNC(=O)CCNS(=O)(=O)c2cccc(C)c2)cc1	5%	-1%	13	?	-14%	0%
COc1cc(CN2CCCC(N3CCN(c4ccc(F)cc4)CC3)C2)ccc1F (centres undefined)	21µM*	-8%	-21	?	-1%	5%
CCOC(=O)N1CCC(NC(=S)Nc2ccc3nc(N4CCN(CC)CC4)cc(C)c3c2)CC1	?	-23%	-1	?	-22%	-1%
O=[N+]([O-])c1ccc(S(=O)(=O)N2CCN(C3CCN(Cc4ccccc4)CC3)CC2)cc1	-30%	-13%	-9	?	1%	/
Cc1cnc(SCC2CCCO2)nc1C1CCCN(C(=O)C2=NNC(=O)CC2)C1 (centres undefined)	-2%	/	/	-4%	/	/
CC(=O)Nc1c(I)c(C(=O)N[C@H]2[C@@H](O)[C@H](O)[C@H](CO)O[C@@H]2O)c(I)c(N(C)C(C)=O)c1I	/	/	/	/	/	14%[21 µM]
CCS(=O)(=O)Nc1ccc(C2=NN(C(=O)c3ccco3)C(c3ccc(C)cc3)C2)cc1 (centres undefined)	?	-16%	-10	20µM*	?	6%
COc1ccc(Cl)cc1CC=NNC(=O)c1cccc(C)c1O	13µM*	0%	22	13µM*	-17%	/
CCOC(=O)N1CCN(Cc2nc3cc(NC(=O)c4ccco4)ccc3n2C)CC1	-1%	-13%	9	-1%	-7%	6%
Cc1cccc(C(=O)n2nc(-c3cccnc3)nc2NCc2ccc(F)cc2)c1	-14%	-42%	/	-27%	?	6%
CC(OC(=O)c1nn(C(C)C)c(=O)c2ccccc12)C(=O)Nc1ncc(Cl)cc1Cl (centres undefined)	?	-17%	0	18µM*	-3%	0%
O=C(CN(Cc1ccccc1)S(=O)(=O)c1ccc2c(c1)OCCO2)N/N=C/c1ccc(F)cc1	-27%	-15%	-56*	-20%	?	8%
COc1ccc(C(=O)N(Cc2ccc(N(C)C)cc2)CC2CCCO2)cc1 (centres undefined)	?	-1%	/	-16%	-27%	2%
COc1cccc(C2c3cc4c(cc3OC(N3CCOCC3)C2C)OCO4)c1O (centres undefined)	-91%	-5%	0	8.2µM*	?	/
Cc1cc(C(=O)NC2CCCc3c2cnn3-c2cccc(C)c2C)n(C)n1 (centres undefined)	0.15µM*	-18%	14	0.21µM*	-22%	5%[56.1 µM]
CCCCCC(=O)NNC(=S)NC(C)=O	?	-2%	16	18µM*	10%	12%
Cc1cnc(C=NNC(N)=S)c2cccc(N)c12	3.3µM*	-30%	62	3.7µM*	10µM*	/
COc1cccc(/C=C/C(=O)OCC(=O)c2ccc3c(c2)NC(=O)CO3)c1OC	6%	-16%	6	-23%	-9%	-5%
CCC(=O)Nc1ccc(N2CCOCC2)c(S(=O)(=O)Nc2ccc(Cl)cc2)c1	?	-12%	1	-24%	6%	3%
Cc1cc(C)n2c(SCc3ccc(Cl)cc3Cl)nnc2n1	?	-69%	-2	18µM*	?	-6%
CC1CCCN(CCOc2cccc(Oc3ccccc3)c2)C1 (centres undefined)	26µM*	-36%	-30	?	-23%	/
CCCSc1nc2c(cnn2-c2ccc(C)c(C)c2)c(=O)[nH]1	-4%	-43%	-10	1%	-7%	3%
O=C(NC1CCCCC1)C1Cc2ccccc2CN1S(=O)(=O)c1ccc(F)cc1 (centres undefined)	-7%	12%	1	?	-4%	-2%
SMILES	TDP1 cell CPT	HepG2 tox	IL-1B inflam inh	TDP1 cell noCPT	TGFb SMAD3 inh	TDP1 inh
O=C(Nc1nc2c(s1)CCCC2)c1nn(Cc2ccccc2)c(=O)c2ccccc12	?	-18%	3	23µM*	6%	-3%
CCOC(=O)c1c(-c2ccc(C)o2)csc1NC(=O)CSc1nncs1	23µM*	-27%	22	16µM*	-14%	8%
O=C(CSc1ccc(Br)cc1)NC1CCS(=O)(=O)C1 (centres undefined)	-26%	1%	-2	-66%	-18%	3%
O=C(Nc1ccc(Cl)cc1)OCCn1nnnc1C(c1ccccc1Cl)N1CCOCC1 (centres undefined)	26µM*	-17%	-29	18µM*	-6%	5%
Cc1cccc(C)c1Nc1c(-c2ccsc2)nc2ncccn12	15µM*	1%	4	?	-5%	1%
O=C(CSc1nc2ccccc2c(=O)[nH]1)Nc1ccc(N2CCOCC2)cc1	16µM*	2%	7	-32%	6%	2%
CN(C)CCCN(C(=O)COc1ccccc1)c1nc2ccc(Cl)cc2s1	?	-44%	-51*	?	?	7%
CC1=C(C(=O)OCC2CCCCC2)C(c2ccc(O)cc2)NC(=O)N1 (centres undefined)	-1%	1%	2	?	-1%	/
COc1ccc(OC)c(-c2csc(NC(=O)c3ccc(F)cc3)n2)c1	7.3µM*	-18%	-2	?	?	5%
CCN(C[C@H]1N[C@@](Cc2ccccc2)(C(=O)OC)[C@H]2C(=O)N(Cc3ccccc3)C(=O)[C@@H]12)S(=O)(=O)c1ccc(F)cc1	18µM*	-12%	-16	?	-22%	0%
Cc1ccc(C)c(-c2nn(-c3cc(N4CCN(CCO)CC4)ccc3[N+](=O)[O-])c(=O)c3ccccc23)c1	?	-11%	?	26µM*	?	10%
C[C@]12c3[nH]c4cc(-c5ccco5)ccc4c3CCN1C(=O)[C@@H](CC(=O)NCCc1ccccn1)C[C@@H]2C(=O)N1CCOCC1	?	1%	10	?	-12%	2%[56.1 µM]
Cn1ccc2c(N3CCCCC3)cc3c(c21)C1CCC3C1 (centres undefined)	?	-17%	3	?	-23%	/
CC(C)=CCC/C(C)=C/CC/C(C)=C/CC/C=C(\C)CC/C=C(\C)CCC=C(C)C	-3%	/	/	-25%	/	/
OCCOc1ccc(CN2CCCC(N3CCN(c4ccc(F)cc4)CC3)C2)cc1 (centres undefined)	-11%	0%	0	-4%	0%	/
Nc1c(C(=O)N/N=C/c2ccc([N+](=O)[O-])cc2)cnn1-c1ccccc1	-20%	-39%	17	-19%	-6%	/
CCOc1cccc(/C=N/NC(=O)c2ccc3c(c2)OCCO3)c1O	2.6µM*	-27%	62	4.1µM*	?	-2%
O=C(CSc1nnc(-c2ccccn2)n1Cc1ccco1)c1ccc(Cl)cc1	16µM*	-23%	-3	29µM*	-13%	7%
